The structures appear in SMILES notation. Values joined by “and” are separate entries in the source; they are usually repeats but may differ in a detail not shown here. Equal entries are not always repeated. Results filed as inconclusive are left out. Some compounds were tested as several samples or in several runs, with calls that do not always agree. Active and inactive are the calls of the source. The calls were made as follows, unless noted: active = hit-call score of the fitted dose curve at least 0.9, where 1 is the maximum; inactive = score below 0.9.

The record followed here is PubChem BioAssay (EPA / NIEHS).

Experiment [1] has as its target Glucocorticoid receptor (Homo sapiens) (UniProt P04150). Nature of the experiment: ATG_GR_TRANS: Attagene TRANS-FACTORIAL HepG2 Assay for human Glucocorticoid Receptor (GR) (AID 2282978; active = hit-call score of the fitted dose curve at least 0.9, where 1 is the maximum;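 also: activators score as hits since higher reporter transcript over DMSO is fitted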). The following applies: HepG2 Attagene TRANS GR reporter, mRNA transcription. Summed up:
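Measurement of GAL4-UAS-driven reporter mRNA in human HepG2 liver cells 24 h post-dosing, using RT-PCR with fluorescent labelling and capillary electrophoresis; the transfected constructs report exogenous NR-GAL4 chimera activity, fitted upward against DMSO.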

Experiment [2] has as its target Oxysterols receptor LXR-alpha (Homo sapiens) (UniProt Q13133). Nature of the experiment: ATG_LXRa_TRANS: Attagene TRANS-FACTORIAL HepG2 Assay for human Liver X Receptor alpha (LXRa) (AID 2282980; active = hit-call score of the fitted dose curve at least 0.9, where 1 is the maximum). To be noted: HepG2 Attagene TRANS reporter, LXRa transactivation. Summed up: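 Transfect HepG2 with GAL4-UAS multiplex reporter constructs (TRANS format, chimeric receptor-GAL4); treat 24 h; extract RNA, reverse-transcribe, PCR-amplify, FAM-label, HpaI-digest; resolve fragments by capillary electrophoresis. Upward response vs DMSO.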

For experiment [3], the target named is Oxysterols receptor LXR-beta (Homo sapiens) (UniProt P55055). Nature of the experiment: ATG_LXRb_TRANS: Attagene TRANS-FACTORIAL HepG2 Assay for human Liver X Receptor beta (LXRb) (AID 2282981; active = hit-call score of the fitted dose curve at least 0.9, where 1 is the maximum). The following applies: HepG2 Attagene TRANS GAL4-LXRb reporter, mRNA. Summed up: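 Gain-of-signal mRNA reporter endpoint, DMSO as negative control. Transiently transfected HepG2 cells carrying the NR-Gal4 chimera and GAL4-UAS reporter units were treated 24 h; transcripts quantified by RT-PCR and capillary electrophoresis fluorescence.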
Oxysterols receptor LXR-beta (Homo sapiens), sequence (P55055 whole entry, looked up, the tested form may be a part): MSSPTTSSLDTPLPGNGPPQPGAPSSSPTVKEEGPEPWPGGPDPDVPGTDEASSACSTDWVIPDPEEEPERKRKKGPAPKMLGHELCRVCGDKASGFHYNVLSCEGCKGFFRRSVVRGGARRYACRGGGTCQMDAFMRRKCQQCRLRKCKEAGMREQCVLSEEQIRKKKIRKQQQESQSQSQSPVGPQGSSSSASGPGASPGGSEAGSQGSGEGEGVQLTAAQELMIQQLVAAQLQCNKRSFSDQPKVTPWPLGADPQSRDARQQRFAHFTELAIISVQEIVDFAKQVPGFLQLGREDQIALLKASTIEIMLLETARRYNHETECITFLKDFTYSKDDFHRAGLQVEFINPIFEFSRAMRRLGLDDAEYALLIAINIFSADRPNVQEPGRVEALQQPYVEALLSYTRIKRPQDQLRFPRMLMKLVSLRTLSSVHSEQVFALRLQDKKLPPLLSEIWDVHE

Experiment [4] has as its target Transcriptional activator Myb (Homo sapiens) (UniProt P10242). The experiment can be described thus: ATG_Myb_CIS: Attagene CIS-FACTORIAL HepG2 Assay for human Myeloblastosis (Myb) Proto-Oncogene Transcription Factor (AID 2282986). To be noted: HepG2 Attagene CIS-FACTORIAL Myb reporter transcription; actives raise or lower the signal. Summed up:
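Fluorescence signals from capillary electrophoresis of RT-PCR-amplified reporter cDNA give the read-out. Cells: HepG2 transfected with multiple cis-regulated reporter units. Exposure lasts 24 hours; DMSO defines baseline for gain or loss of signal.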

Experiment [5] addresses Nuclear respiratory factor 1 (Homo sapiens) (UniProt Q16656). The experiment can be described thus: ATG_NRF1_CIS: Attagene CIS-FACTORIAL HepG2 Assay for human Nuclear Respiratory Factor 1 (NRF1) Orphan Gene (AID 2282987). The following applies: HepG2 NRF1 cis-element reporter, Attagene multiplex; actives raise or lower the signal. In outline: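 Transcriptional reporter readout, one component of a 52-endpoint multiplexed HepG2 panel. Exposure 24 h; mRNA detected via RT-PCR and fluorescent capillary electrophoresis; fitting in both directions against DMSO.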

Experiment [6] is described as follows: ATG_NFI_CIS: Attagene CIS-FACTORIAL HepG2 Assay for human Nuclear Factor I (NFI) (AID 2282989). The following applies: HepG2 cis-regulatory reporter, NFI response element transcription; actives raise or lower the signal. Summed up:
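Read-out: reporter mRNA via RT-PCR plus capillary electrophoresis with fluorescence detection. Transiently transfected HepG2 (endogenous TF activity on cis promoters), 24 h compound exposure; gain or loss of signal fitted against DMSO.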

Experiment [7] addresses Myc proto-oncogene protein (Homo sapiens) (UniProt P01106). The experiment can be described thus: ATG_Myc_CIS: Attagene CIS-FACTORIAL HepG2 Assay for human Myelocytomatosis (Myc) Proto-Oncogene Transcription Factor (AID 2282990). To be noted: HepG2, Attagene cis-reporter transcription factor activity; actives raise or lower the signal. In outline: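 Read-out: fluorescent reporter mRNA fragments resolved by capillary electrophoresis after RT-PCR. Human HepG2 liver cells carried transfected cis-element reporter units and were dosed for 24 h. Gain or loss of signal fitted relative to DMSO baseline.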

Experiment [8] is described as follows: ATG_NF_kB_CIS: Attagene CIS-FACTORIAL HepG2 Assay for human Nuclear Factor Kappa B (NF-kB) (AID 2282991). The following applies: HepG2 Attagene cis-factorial NF-kB reporter mRNA; actives raise or lower the signal. Summed up: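 HepG2, transient multi-reporter transfection, cis promoter elements (endogenous TFs). 24 h exposure. Total RNA → RT → PCR → 6-FAM label → HpaI → CE. Gain/loss vs DMSO.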

Experiment [9] is described as follows: ATG_NRF2_ARE_CIS: Attagene CIS-FACTORIAL HepG2 Assay for human Nuclear Factor Erythroid 2 Related Factor 2 (NFR2) response to Antioxidant Response Elements (ARE) (AID 2282992).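 As to AC50: reporter mRNA level measured by RT-PCR and capillary electrophoresis fluorescence.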 To be noted: HepG2 Attagene ARE/NRF2 reporter, transcription factor activity; actives raise or lower the signal. In outline:
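Multiplexed reporter mRNA profiling in HepG2 after a 24 h chemical exposure. Curves fitted in both directions relative to DMSO negative control.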

The nature of experiment [10]: ATG_Oct_MLP_CIS: Attagene CIS-FACTORIAL HepG2 Assay for human Octamer-Binding Transcription Factor (Oct) (AID 2282993). The following applies: HepG2 Attagene cis-factorial Oct reporter, mRNA; actives raise or lower the signal. Summed up: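 Read-out: reporter mRNA via RT-PCR plus capillary electrophoresis of 6-FAM-labelled fragments. Transiently transfected HepG2, 24 h exposure, endogenous TF activity on cis elements. Gain or loss of signal fitted relative to DMSO.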

Experiment [11] addresses Cellular tumor antigen p53 (Homo sapiens) (UniProt P04637). Nature of the experiment: ATG_p53_CIS: Attagene CIS-FACTORIAL HepG2 Assay for human p53 Transcription Factor (AID 2282994). The following applies: HepG2 p53 cis-element reporter, Attagene mRNA; actives raise or lower the signal. In outline: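 Multiplexed reporter mRNA assay in human HepG2 liver cells; cis-regulated units report endogenous factor activity. Values come from bidirectional curve fitting against DMSO negative control after 24 h treatment.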

Experiment [12] deals with Estrogen-related receptor gamma (Homo sapiens) (UniProt P62508). The experiment can be described thus: ATG_ERRg_TRANS: Attagene TRANS-FACTORIAL HepG2 Assay for human Estrogen-Related Receptor gamma (ERRg) (AID 2282977; active = hit-call score of the fitted dose curve at least 0.9, where 1 is the maximum;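 also: hits increase reporter signal over DMSO so potencies reflect activators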). To be noted: HepG2 Attagene TRANS reporter, ERRg transactivation. Summed up: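 HepG2 cells transiently transfected with multiplexed GAL4-UAS reporter units and chimeric NR-Gal4 constructs were exposed to test chemicals for 24 h. Reporter mRNA was measured by RT-PCR, 6-FAM primer extension, HpaI digestion and capillary electrophoresis; gain-of-signal versus DMSO.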

Experiment [13] can be described thus: ATG_M_06_TRANS: Attagene TRANS-FACTORIAL HepG2 Assay for M06 Transcription Factor (Internal Marker) (AID 2282983; active = hit-call score of the fitted dose curve at least 0.9, where 1 is the maximum). To be noted: HepG2 Attagene TRANS M06 internal marker reporter. In outline:
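Transfect HepG2 with MRTUs → dose compounds 24 h → isolate RNA, oligo(dT) RT → PCR with reporter primers → 6-FAM primer extension → HpaI digest → CE fragment analysis. Positive direction vs DMSO.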

The nature of experiment [14]: ATG_M_32_TRANS: Attagene TRANS-FACTORIAL HepG2 Assay for M32 Transcription Factor (Internal Marker) (AID 2282984; active = hit-call score of the fitted dose curve at least 0.9, where 1 is the maximum;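 also: transcript level of a background control reporter unit measured by RT-PCR and capillary electrophoresis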). To be noted: HepG2 Attagene TRANS M32 internal marker reporter. In outline: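 Capillary electrophoresis of 6-FAM-labelled reporter fragments gives the signal; data fitted for gain over DMSO negative control. Source: HepG2 cells bearing transient multiple reporter transcription units, 24 h exposure.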

Experiment [15] has as its target Bile acid receptor (Homo sapiens) (UniProt Q96RI1). Nature of the experiment: ATG_FXR_TRANS: Attagene TRANS-FACTORIAL HepG2 Assay for Farnesoid X Receptor (FXR) (AID 2282979; active = hit-call score of the fitted dose curve at least 0.9, where 1 is the maximum;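 also: hits raise reporter mRNA above DMSO so AC50 marks FXR activation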). The following applies: HepG2 Attagene TRANS FXR-GAL4 reporter transcription. Summed up: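 Transient transfection of HepG2 with multiplexed GAL4-UAS reporter units; exogenous FXR-GAL4 chimera. Dose 24 h → TriZol RNA → oligo(dT) RT → PCR, 6-FAM primer extension, HpaI cut → CE. Gain vs DMSO.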

In experiment [16] the target is Hepatocyte nuclear factor 4-alpha (Homo sapiens) (UniProt P41235). Nature of the experiment: ATG_HNF4a_TRANS: Attagene TRANS-FACTORIAL HepG2 Assay for human Hepatocyte Nuclear Factor 4 alpha (HNF4a) (AID 2282982; active = hit-call score of the fitted dose curve at least 0.9, where 1 is the maximum). To be noted: HepG2 HNF4a transactivation reporter, mRNA readout. Summed up: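 Gain-of-signal mRNA induction, relative to DMSO vehicle, was read after 24 h compound treatment of HepG2 cells bearing transfected GAL4-UAS reporters. Detection used RT-PCR, 6-FAM primer extension and capillary electrophoresis.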
Hepatocyte nuclear factor 4-alpha (Homo sapiens), sequence (P41235 whole entry, looked up, the tested form may be a part): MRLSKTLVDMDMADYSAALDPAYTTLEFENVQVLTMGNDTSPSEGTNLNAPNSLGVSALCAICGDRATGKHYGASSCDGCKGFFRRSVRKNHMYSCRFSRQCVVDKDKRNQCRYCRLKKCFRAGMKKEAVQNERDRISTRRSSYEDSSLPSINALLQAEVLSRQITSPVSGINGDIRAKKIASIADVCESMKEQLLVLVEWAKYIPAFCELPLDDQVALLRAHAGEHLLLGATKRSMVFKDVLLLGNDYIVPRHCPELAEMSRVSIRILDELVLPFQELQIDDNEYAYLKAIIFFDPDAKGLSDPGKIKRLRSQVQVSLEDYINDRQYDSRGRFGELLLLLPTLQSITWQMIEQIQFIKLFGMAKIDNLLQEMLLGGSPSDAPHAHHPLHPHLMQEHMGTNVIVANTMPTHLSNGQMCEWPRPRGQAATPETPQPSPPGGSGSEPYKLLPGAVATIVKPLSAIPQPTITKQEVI

Experiment [17] addresses Nuclear receptor subfamily 4 group A member 2 (Homo sapiens) (UniProt P43354). Nature of the experiment: ATG_NURR1_TRANS: Attagene TRANS-FACTORIAL HepG2 Assay for human Nuclear Receptor Related Protein 1 (NURR1) (AID 2282985; active = hit-call score of the fitted dose curve at least 0.9, where 1 is the maximum). To be noted: HepG2 Attagene TRANS reporter, mRNA readout. In outline: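 HepG2 / transient MRTU transfection / 24 h compound exposure / RT-PCR + CE fluorescence of reporter mRNA / gain-of-signal vs DMSO.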

The nature of experiment [18]: BSK_3C_TissueFactor: BioMAP Diversity Plus: 3C Assay for Tissue Factor Biomarker Activity (AID 2282997). To be noted: BioMAP 3C HUVEC, tissue factor biomarker readout; actives raise or lower the signal. In outline:
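ELISA read-out of Tissue Factor levels on human umbilical vein endothelium collected 24 h after chemical dosing. Gain or loss of signal was fitted relative to DMSO.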

Experiment [19] is described as follows: BSK_3C_uPAR: BioMAP Diversity Plus: 3C Assay for Urokinase-type plasminogen activator receptor (uPAR) Biomarker Activity (AID 2282998). The following applies: BioMAP 3C HUVEC, uPAR biomarker ELISA; actives raise or lower the signal. Summed up:
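HUVEC primary cells; 24 h post-dose; uPAR by ELISA; gain or loss of signal fitted bidirectionally vs DMSO baseline.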

Experiment [20] is described as follows: BSK_3C_VCAM1: BioMAP Diversity Plus: 3C Assay for Vascular cell adhesion molecule 1 (VCAM1) Biomarker Activity (AID 2282999). The following applies: BioMAP 3C HUVEC, VCAM1 ELISA, cytokine-stimulated; actives raise or lower the signal. In outline:
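Human umbilical vein endothelial cells (3C system), biomarker read by ELISA 24 h after dosing; bidirectional fit against DMSO baseline. Cytotoxicity tracked by SRB total-protein staining in parallel cultures at biomarker time.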

Glucocorticoid receptor (Homo sapiens), sequence (P04150 whole entry, looked up, the tested form may be a part): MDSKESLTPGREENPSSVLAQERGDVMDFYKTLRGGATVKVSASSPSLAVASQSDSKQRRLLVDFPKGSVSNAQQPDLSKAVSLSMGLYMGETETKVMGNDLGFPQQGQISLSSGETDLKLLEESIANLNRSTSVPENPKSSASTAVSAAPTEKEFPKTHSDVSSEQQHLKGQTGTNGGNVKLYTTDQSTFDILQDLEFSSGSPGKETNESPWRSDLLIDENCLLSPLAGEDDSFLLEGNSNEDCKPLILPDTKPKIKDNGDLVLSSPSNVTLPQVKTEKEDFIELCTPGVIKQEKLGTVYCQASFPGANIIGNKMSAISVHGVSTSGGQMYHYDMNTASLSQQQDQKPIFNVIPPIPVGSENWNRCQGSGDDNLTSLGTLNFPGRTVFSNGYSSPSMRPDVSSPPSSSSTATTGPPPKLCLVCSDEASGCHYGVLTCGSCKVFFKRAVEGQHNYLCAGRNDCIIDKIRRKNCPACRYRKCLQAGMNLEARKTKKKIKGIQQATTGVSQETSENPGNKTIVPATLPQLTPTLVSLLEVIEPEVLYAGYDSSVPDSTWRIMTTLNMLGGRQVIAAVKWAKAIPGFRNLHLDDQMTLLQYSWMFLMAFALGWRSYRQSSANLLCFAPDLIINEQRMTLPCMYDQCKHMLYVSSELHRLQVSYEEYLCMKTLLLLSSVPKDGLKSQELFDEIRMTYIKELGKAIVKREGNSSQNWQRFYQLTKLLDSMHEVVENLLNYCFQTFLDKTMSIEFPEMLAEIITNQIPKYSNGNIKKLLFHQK
Oxysterols receptor LXR-alpha (Homo sapiens), sequence (Q13133 whole entry, looked up, the tested form may be a part): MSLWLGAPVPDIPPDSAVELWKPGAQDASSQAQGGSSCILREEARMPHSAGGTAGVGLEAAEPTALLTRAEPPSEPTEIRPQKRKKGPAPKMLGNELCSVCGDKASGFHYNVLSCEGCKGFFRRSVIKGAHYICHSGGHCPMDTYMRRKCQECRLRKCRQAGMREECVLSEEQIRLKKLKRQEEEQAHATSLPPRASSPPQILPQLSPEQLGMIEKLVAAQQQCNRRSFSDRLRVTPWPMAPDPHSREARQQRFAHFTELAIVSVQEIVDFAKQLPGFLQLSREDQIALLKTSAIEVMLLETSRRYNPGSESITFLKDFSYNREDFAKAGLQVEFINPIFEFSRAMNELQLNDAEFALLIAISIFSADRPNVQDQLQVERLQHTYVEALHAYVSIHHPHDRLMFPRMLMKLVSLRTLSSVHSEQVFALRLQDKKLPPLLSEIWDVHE
Cellular tumor antigen p53 (Homo sapiens), sequence (P04637 whole entry, looked up): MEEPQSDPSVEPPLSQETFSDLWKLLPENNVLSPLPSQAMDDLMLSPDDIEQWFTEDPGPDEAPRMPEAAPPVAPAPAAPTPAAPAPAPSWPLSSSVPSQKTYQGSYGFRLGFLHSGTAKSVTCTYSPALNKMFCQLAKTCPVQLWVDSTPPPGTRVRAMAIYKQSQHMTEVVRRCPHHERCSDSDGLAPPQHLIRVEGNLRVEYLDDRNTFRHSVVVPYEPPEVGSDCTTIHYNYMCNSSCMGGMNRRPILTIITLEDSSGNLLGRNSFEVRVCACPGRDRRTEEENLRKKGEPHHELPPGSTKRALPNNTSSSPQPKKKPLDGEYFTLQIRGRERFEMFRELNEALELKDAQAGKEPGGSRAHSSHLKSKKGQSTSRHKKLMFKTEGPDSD
Nuclear respiratory factor 1 (Homo sapiens), sequence (Q16656 whole entry, looked up): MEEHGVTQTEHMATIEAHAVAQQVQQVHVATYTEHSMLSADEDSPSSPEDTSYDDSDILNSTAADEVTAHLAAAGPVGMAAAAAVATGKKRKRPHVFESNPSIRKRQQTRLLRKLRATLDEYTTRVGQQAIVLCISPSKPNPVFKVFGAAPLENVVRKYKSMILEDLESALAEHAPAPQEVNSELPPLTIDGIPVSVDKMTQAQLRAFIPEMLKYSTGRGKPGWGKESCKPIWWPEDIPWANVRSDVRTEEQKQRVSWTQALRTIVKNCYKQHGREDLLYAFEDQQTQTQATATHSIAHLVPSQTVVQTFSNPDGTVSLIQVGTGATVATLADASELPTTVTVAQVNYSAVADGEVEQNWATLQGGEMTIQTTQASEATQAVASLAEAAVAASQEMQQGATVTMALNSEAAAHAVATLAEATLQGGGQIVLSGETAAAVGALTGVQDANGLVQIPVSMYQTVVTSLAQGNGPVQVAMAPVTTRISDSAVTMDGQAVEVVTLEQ
Transcriptional activator Myb (Homo sapiens), sequence (P10242 whole entry, looked up): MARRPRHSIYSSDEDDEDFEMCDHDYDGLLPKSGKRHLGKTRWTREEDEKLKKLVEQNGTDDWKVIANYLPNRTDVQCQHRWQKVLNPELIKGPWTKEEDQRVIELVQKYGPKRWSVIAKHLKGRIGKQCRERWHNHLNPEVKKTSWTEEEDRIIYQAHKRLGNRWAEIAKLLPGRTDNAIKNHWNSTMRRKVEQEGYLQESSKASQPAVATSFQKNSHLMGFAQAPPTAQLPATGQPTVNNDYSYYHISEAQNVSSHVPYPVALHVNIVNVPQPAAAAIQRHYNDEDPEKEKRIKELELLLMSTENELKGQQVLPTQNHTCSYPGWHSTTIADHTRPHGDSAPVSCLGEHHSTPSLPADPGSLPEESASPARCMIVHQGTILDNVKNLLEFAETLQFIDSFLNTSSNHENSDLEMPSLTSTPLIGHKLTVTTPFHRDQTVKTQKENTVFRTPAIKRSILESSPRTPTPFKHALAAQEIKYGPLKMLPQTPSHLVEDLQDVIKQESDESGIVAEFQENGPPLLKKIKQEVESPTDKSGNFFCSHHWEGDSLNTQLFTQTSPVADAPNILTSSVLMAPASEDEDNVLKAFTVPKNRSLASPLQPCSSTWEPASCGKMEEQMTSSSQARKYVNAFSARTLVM
Nuclear receptor subfamily 4 group A member 2 (Homo sapiens), sequence (P43354 whole entry, looked up): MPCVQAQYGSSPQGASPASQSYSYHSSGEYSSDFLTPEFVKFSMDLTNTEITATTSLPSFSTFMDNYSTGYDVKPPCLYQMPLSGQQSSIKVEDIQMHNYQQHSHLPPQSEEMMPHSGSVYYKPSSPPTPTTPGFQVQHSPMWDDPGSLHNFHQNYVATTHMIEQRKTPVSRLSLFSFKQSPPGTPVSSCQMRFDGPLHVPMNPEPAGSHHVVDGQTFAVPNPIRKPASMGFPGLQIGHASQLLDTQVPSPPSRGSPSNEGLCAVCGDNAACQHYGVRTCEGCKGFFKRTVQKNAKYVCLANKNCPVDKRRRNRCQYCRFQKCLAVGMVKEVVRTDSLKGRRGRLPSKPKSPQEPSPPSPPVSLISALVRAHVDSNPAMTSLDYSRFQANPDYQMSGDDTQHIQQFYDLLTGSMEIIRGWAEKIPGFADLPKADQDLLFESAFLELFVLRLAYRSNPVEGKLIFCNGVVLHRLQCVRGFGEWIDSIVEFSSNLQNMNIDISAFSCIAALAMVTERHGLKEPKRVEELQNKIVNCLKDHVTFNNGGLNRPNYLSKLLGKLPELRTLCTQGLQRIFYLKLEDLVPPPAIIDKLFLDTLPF
Myc proto-oncogene protein (Homo sapiens), sequence (P01106 whole entry, looked up, the tested form may be a part): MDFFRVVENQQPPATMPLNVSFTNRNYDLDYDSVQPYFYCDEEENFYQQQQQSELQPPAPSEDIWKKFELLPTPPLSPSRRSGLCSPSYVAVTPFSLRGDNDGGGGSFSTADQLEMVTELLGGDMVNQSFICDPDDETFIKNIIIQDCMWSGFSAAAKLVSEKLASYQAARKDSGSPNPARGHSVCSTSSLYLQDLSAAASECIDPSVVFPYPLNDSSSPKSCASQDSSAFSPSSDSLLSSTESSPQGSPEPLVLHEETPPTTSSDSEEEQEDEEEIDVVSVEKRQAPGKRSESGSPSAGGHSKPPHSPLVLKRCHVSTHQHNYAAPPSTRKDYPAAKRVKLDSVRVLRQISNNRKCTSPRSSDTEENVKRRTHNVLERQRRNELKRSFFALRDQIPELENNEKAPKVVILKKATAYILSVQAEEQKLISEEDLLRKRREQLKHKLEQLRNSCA

Turning to `COc1ccccc1O`, the compound was called inactive in experiment [1], in [2], in experiment [3], in experiment [4], in experiment [5] and in [6]. The result in [7], in experiment [8], in experiment [9], in experiment [10] and in experiment [11] was inactive.
In the case of `NS(=O)(=O)c1cc(C(=O)O)c(NCc2ccco2)cc1Cl`, the compound was classed as inactive in experiment [12], in [13], in experiment [14], in experiment [4], in experiment [7] and in experiment [10].
On to `O=S(=O)(O)c1cc(S(=O)(=O)O)c2c(N=Nc3ccccc3)c(O)ccc2c1`, for which the call in experiment [1], in experiment [15], in [3], in experiment [13], in [4] and in [5] was inactive. Further, the compound was called inactive in experiment [6], in [7], in [8], in experiment [9], in experiment [10] and in experiment [11].
On to `CCCCCCCCOC(=O)c1ccc(O)cc1`, for which the compound was called inactive in experiment [1], in experiment [2], in [16], in experiment [13], in [14] and in experiment [17]. The result in [4], in [5], in [6], in [7], in [9] and in experiment [10] was inactive.
Turning to `Cc1cc(N)n(-c2ccccc2)n1`, the result in [12], in experiment [13], in experiment [17], in experiment [4], in experiment [5] and in [7] was inactive. Besides, the compound was called inactive in [8], in experiment [9], in [10] and in experiment [11].
In the case of `O=C(c1ccc(OCCN2CCCCC2)cc1)c1c(-c2ccc(O)cc2)sc2cc(O)ccc12`, the outcome in experiment [1], in experiment [2], in experiment [3], in experiment [16], in experiment [13] and in experiment [14] was inactive. The call in experiment [17], in experiment [4], in experiment [5], in experiment [7], in [9] and in experiment [10] was inactive. Besides, the result in [11] was inactive. In addition, the half-maximal activity concentration (AC50) in experiment [4] is 18.5 µM (active); in [5], 19.6 µM (active) and 17.7 µM (active); in experiment [9], 6.44 µM (active) [middle of 4 runs]; in [10], 8.87 µM (active) [middle of 4 runs]; in [11], 9.07 µM (active) and 14.9 µM (active) and 15.1 µM (active); in experiment [18] it was 34.6 µM (active). In addition, the AC50 is 22.3 µM (active) in experiment [19] and 35.4 µM (active) in experiment [20].
